# Pf growth 48h: P. falciparum growth inhibition at 48 hours (one generation). P. falciparum luciferase growth in erythrocytes, 48 h. Potency, µM (series often up to 28.7 µM), without a hit: top-dose activity change, negative = inhibition, actives largely listed as inhibitors. 5.9% of 310,000 active. AID 504832; note: potency is the fitted concentration of half-maximal effect; % is set by controls: 0 for no effect and ±100 for the full control effect
#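 Cell-based growth assay: transgenic P. falciparum expressing firefly luciferase, cultured in red cells within RPMI 1640 containing 0.5% w/v Albumax, 24 mM bicarbonate and gentamycin. A drop in luciferase activity indicates inhibition.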
# CHX counter: counter-screen hit for Shiga toxin inhibitors, cycloheximide. 12% of 300,000 active. max response, %. AID 2314. cell reporter, cycloheximide protein synthesis inhibition counterscreen; in the data active = max response mostly above about 13%, no sharp cut-off; inactive = mostly below about 14%; note: read at 38.3 µM for the half of the compounds with a filed dose; 0% is about no effect
# Shiga inhibitor: Shiga toxin inhibition; Vero cells, Shiga toxin protein synthesis inhibition reporter; inhibition, % at 38.7 µM; 9.2% of 290,000 active; AID 2315; in the data active = inhibition mostly above about 28%, no sharp cut-off; inactive = mostly below about 43%; note: 0% is about no effect
# HCV inhibitor: HCV inhibition. Huh7.5.1 HCVcc-Cre infection, luciferase reporter, 44 h. Potency, µM (doses to about 41.8 µM), without a hit: top-dose activity change, negative = inhibition, most hits filed as inhibitors. 3.4% of 340,000 active. AID 651820; note: potency is the fitted concentration of half-maximal effect; % is set by controls: 0 for no effect and ±100 for the full control effect
#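 Luciferase read-out (15 sec integration) after a 15 min room-temperature substrate step quantifies HCVcc-Cre infection. Cells, 1,000 per well, had compound added 4 h post-plating, then virus at ~0.5 moi, and were cultured 44 h.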
# Pf growth 96h: inhibits malaria parasite growth, 96 h. P. falciparum luciferase reporter growth, 96 h. Potency, µM (titrated, usually from 28.7 µM), without a hit: top-dose activity change, negative = inhibition, most hits filed as inhibitors. AID 504834. 6.9% of 320,000 active; note: potency is the fitted concentration of half-maximal effect; % is set by controls: 0 for no effect and ±100 for the full control effect
#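 Compounds incubated with erythrocytes infected by luciferase-expressing P. falciparum (2% hematocrit, 0.05% parasitemia final) for 96 hours, 37 C in 5% CO2. Growth inhibition scored as decreased luciferase luminescence.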
# HCMV inh: human cytomegalovirus inhibition; HFF cells, HCMV-luciferase reporter, 72 h; hits give low values; activity change, negative = inhibition, % at 57.5 µM; 4.5% of 410,000 active; AID 1259415; in the data active = activity change below about -60%; inconclusive = no clear call, values can overlap the other calls; inactive = above about -39%; note: % is set by controls: 0 for no effect and ±100 for the full control effect
#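 Luciferase read-out from HCMV-luciferase-infected HFFs (MOI 1 PFU/cell) 72 h post infection at 37C; compounds added after 16 h cell attachment; activity normalized between buffer-only basal and Salinomycin (10uM) inhibitor controls.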
# * marks the source's active call; other numbers are inactive results; ? = inconclusive; . = no result shown; + = active, no number. Most compounds without a hit are left out; they make up all but 21% or so of the library. Unless noted, calls come from the whole dose curve; as a rule, active = well fitted inhibition curve with a large enough effect; inconclusive = small, poorly fitted or top-dose-only effect, or another doubt; inactive = no such curve, though single readings can be large or run the other way.
SMILES,Pf growth 48h,CHX counter,Shiga inhibitor,HCV inhibitor,Pf growth 96h,HCMV inh
O=C(Oc1cccc(-n2cnnn2)c1)c1ccco1,9.7%,-1.2,6.1,-2.4%,?,54.0
COc1ccc2oc(C(=O)NCc3cc(OC)c(OC)cc3OC)c(C)c2c1,?,11.5,28.8,15.8µM*,?,-27.0
CCCCCCC(C)OC(=O)Nc1cccc2ccccc12 (stereo not drawn),75.6%,-0.7,18.0,-29.3%,-8.3%,-29.8
CC1(C)O[C@@H]2C[C@H]3[C@@H]4CCC5=CC(=O)C=C[C@]5(C)[C@H]4C(O)C[C@]3(C)[C@]2(C(=O)CO)O1 (stereo partly drawn),?,.,.,.,-11.1%,.
CCc1cccc(CC)c1-n1nnc2c(sc3nc(C)cc(C)c32)c1=O,.,.,.,.,.,-7.1
O=C(Cc1ccc(Cl)c(Cl)c1)Nc1ccccc1N1CCOCC1,0.4%,10.0,6.3,?,-29.1%,-19.3
c1ccc(Oc2ccc3ccccc3n2)cc1,5.1%,38.7*,129.8*,7.5%,8.1%,-12.9
Nc1ccc2nc(CCc3ccccc3)[nH]c2c1,3.5%,71.4*,22.5*,?,29.0%,-15.3
CCn1nc(C)c2c(-c3ccccc3)cc(=O)n(C(C)C(=O)NCc3ccc(C)cc3)c21 (stereo not drawn),.,.,.,.,.,12.1
CSc1ccc(CCNC(=O)CCc2nnc3ccc(N4CCCC4)nn23)cc1,?,-2.0,-2.1,-15.2%,9.28µM*,-11.8
Cc1cn2c(=O)cc(COc3ccc(C(C)(C)C)cc3)nc2s1,.,.,.,.,.,-19.0
Cc1ccccc1CNC(=O)CC1C(=O)NCCN1Cc1c(F)cccc1Cl (stereo not drawn),0.828µM*,-2.2,-4.7,4.8%,2.33µM*,9.9
O=C(CN1CCN(S(=O)(=O)c2cccs2)CC1)NCC1CCCCC1,?,.,.,-2.9%,?,2.5
COc1ccc(CNC(=O)c2ccncc2)cc1,1.1%,1.1,-1.1,-6.9%,3.29µM*,?
COc1cc(C)nc(NCc2ccccc2)n1,3.4%,9.4,8.3,-0.8%,?,-16.3
CCC(=O)c1ccc(OCC(=O)OC(C)C(=O)NCc2ccc3c(c2)OCO3)cc1 (stereo not drawn),?,.,.,20.5%,21.3%,-8.5
O=C(CSc1ccc2ccccc2c1)N1CCN(c2ccc(O)cc2)CC1,6.0%,18.6,52.2,-21.7%,3.0%,-77.5*
Cc1ccc(N/N=C/c2c(O)n(-c3ccccc3)c(=O)[nH]c2=O)cc1,52.0%,22.3*,41.7,-2.2%,39.1%,34.5
NS(=O)(=O)c1ccc(CNC(=O)CNC(=O)c2ccc(Br)o2)cc1,52.2%,22.0,55.2,-2.5%,24.7%,-9.3
CC1=C(c2ccc(C(C)C)cc2)S(=O)(=O)N=C1N1CCC(C(=O)NCCc2ccco2)CC1,.,.,.,.,.,-9.8
O=C(NCCCNC(=O)c1ccco1)c1ccc(Cl)cc1,51.6%,31.5*,85.5*,5.2%,-0.2%,-30.6
O=C(c1cc(-c2ccccc2)on1)N1CCCC1,308.1%,30.1*,148.8*,2.0%,.,59.8
CCOCc1cnc(C)nc1NCC(=O)c1c(C)[nH]c2ccccc12,2.08µM*,-1.7,-12.7,20.7%,1.65µM*,-79.7*
Cn1cnc([N+](=O)[O-])c1Sc1nc(N)nc2c1ncn2C1OC(CO)C(O)C1O (stereo not drawn),.,.,.,-25.1%,.,-76.3*
CCN(CC(=O)NCc1ccccn1)S(=O)(=O)c1cc(Cl)ccc1Cl,?,.,.,-0.6%,88.5%,-18.9
SMILES,Pf growth 48h,CHX counter,Shiga inhibitor,HCV inhibitor,Pf growth 96h,HCMV inh
O=C(N/N=C\c1ccc(Cl)cc1Cl)c1sccc1-n1cccc1,-19.1%,0.8,17.8,?,?,16.2
COc1cccc(-n2nc(C(=O)NCC3CCCO3)c3ccccc3c2=O)c1 (stereo not drawn),-16.1%,1.3,-2.3,0.1%,3.7µM*,34.3
COc1cccc2c1OC1(CCN(C(C)C)CC1)N1N=C(c3cccnc3)CC21 (stereo not drawn),64.9%,53.0*,90.3*,21.3%,83.4%,21.4
Cn1c(CCNC(=O)c2cc(COc3ccc(F)c(F)c3)on2)nc2ccccc21,0.9%,16.3,73.1*,-26.8%,?,51.9
CS(=O)(=O)Cc1cccc(C(=O)NN(c2ccccc2)c2ccccc2)c1,-11.8%,-4.0,6.8,8.5%,0.5%,-21.2
CCCNC(=O)C1CC(=O)N(c2ccc(OCc3ccc(Cl)cc3)cc2)C1 (stereo not drawn),178.7%,27.1*,.,?,10.3%,153.9
O=C(COc1cc(O)c2c(=O)cc(-c3ccccc3)oc2c1)c1cccc([N+](=O)[O-])c1,4.15µM*,0.5,.,-21.6%,0.0%,-11.5

# Compound activity as filed in PubChem BioAssay.
